Screening results deposited in PubChem by Johns Hopkins Ion Channel Center.
KCNQ2 enhance: potentiators of rat KCNQ2 potassium channel. O88943. 310,000 tested, 0.54% active. B-score at 10 µM. CHO-K1 KCNQ2, FluxOR thallium flux fluorescence; active compounds read high;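 active means fluorescence ratio B-score at least 3 SD of library B-scores, with initial fluorescence B-score within 3 of them, cut at about 5.3 in these data; same plate scores as AID 2156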;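 further: B-score of peak minus minimum over baseline fluorescence ratio after K+ and Tl+ stimulus; positive B-score means potentiation of KCNQ2 with more thallium influx and brighter signal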
KCNQ2 inh: blocks the rat KCNQ2 potassium channel. O88943. CHO-K1 KCNQ2, FluxOR thallium flux, 20 min; active compounds read low. B-score at 10 µM. 310,000 tested, 1.1% active. AID 2156;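 active means fluorescence ratio B-score at most minus 3 library SDs, with starting brightness B-score within 2 library SDs, cut at about -5.5 in these data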
Kir21 conf inh: confirmation of mouse Kir2.1 potassium channel inhibitors; 2,300 tested, 41% active; Tl flux remaining, % of negative control (active compounds read low), % at 10 µM; Kir2.1-expressing cells, FluxOR thallium flux fluorescence; active compounds read low; shares compounds with KCNQ2 enhance; AID 2032;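 active means Primary-screen hit whose thallium flux fell at least 3 control SD below untreated wells in both duplicates, with normal baseline fluorescence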;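 further: 0% = blank wells without stimulus and 100% = stimulated no-compound controls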
HEK293 Tl flux: counter-screen for Kir2.1 inhibitors: effect in parental HEK293 cells | shares compounds with KCNQ2 enhance | 2,300 tested, 19% active | FluxOR signal as % of negative control (100 = no effect), % at 10 µM | FluxOR thallium flux fluorescence; 0% = unstimulated blank wells;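 active means dye signal at least 3 control SD above or below untreated wells in both duplicates, raw fluorescence within 3, either direction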;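 further: percent is based on the flux ratio of peak minus minimum fluorescence over baseline F0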
CHO-K1 ctr: counter-screen for KCNQ2 potentiators: effect in parental CHO-K1 cells; shares compounds with KCNQ2 enhance; FluxOR thallium flux fluorescence; zero = vehicle mean+3SD, 100% = vehicle-minus-blank window; activity increase over 3SD of controls, % at 10 µM; 1,200 tested, 43% active; AID 2282;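 active means signal rise of at least 3 SD above the untreated control mean, in both duplicate wells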;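 further: counter screen of KCNQ2 potentiator hits so any rise reflects channel-independent effects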
KCNQ1 pot spec: human KCNQ1 counter-target activity of KCNQ2 potentiators. shares compounds with KCNQ2 enhance. CHO KCNQ1 stable, FluxOR thallium flux fluorescence; beyond 3SD, as % of vehicle-control signal. activation over 3SD threshold, % at 10 µM. 1,200 tested, 28% active;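 active means fluorescence ratio rise of at least 3 SD of vehicle wells above their mean, in both replicate wells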;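 further: 0% = vehicle mean plus 3 SD and 100% = vehicle minus unstimulated blank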
Target sequence (P51787 whole entry, looked up): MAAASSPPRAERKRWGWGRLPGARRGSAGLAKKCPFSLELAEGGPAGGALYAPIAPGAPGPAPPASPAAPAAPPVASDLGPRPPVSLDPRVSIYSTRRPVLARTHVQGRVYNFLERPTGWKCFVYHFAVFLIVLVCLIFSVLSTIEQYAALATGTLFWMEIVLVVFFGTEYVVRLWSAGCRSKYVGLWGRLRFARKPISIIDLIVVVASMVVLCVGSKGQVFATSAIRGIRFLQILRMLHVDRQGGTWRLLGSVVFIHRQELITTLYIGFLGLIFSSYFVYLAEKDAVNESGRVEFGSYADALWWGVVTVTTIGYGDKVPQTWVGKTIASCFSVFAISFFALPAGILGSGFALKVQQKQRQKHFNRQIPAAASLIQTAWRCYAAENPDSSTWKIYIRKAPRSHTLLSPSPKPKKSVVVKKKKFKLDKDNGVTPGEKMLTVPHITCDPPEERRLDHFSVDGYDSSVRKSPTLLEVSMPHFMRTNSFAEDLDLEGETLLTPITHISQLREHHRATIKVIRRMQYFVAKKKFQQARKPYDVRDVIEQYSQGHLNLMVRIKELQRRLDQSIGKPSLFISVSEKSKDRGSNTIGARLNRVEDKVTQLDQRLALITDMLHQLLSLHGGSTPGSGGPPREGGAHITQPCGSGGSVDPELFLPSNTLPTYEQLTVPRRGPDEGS
KCNQ2 pot conf: rat KCNQ2 channel potentiator confirmation; shares compounds with KCNQ2 enhance; potentiation, less the hit threshold, % at 10 µM; CHO-KCNQ2 cells, FluxOR thallium flux fluorescence; AID 2287; 1,200 tested, 68% active;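 active means fluorescence ratio rising 3 SD or more over the vehicle control mean in both replicates, plus primary screen hit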;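 further: peak minus minimum thallium fluorescence divided by baseline after K/Tl stimulus; 0% = vehicle mean plus 3 SD and 100% = vehicle minus unstimulated blank difference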
Kir2-1 sel: mouse Kir2.1 off-target activity of KCNQ2 potentiators | shares compounds with KCNQ2 enhance | HEK293 Kir2.1, FluxOR thallium flux fluorescence | activity over 3SD threshold, % at 10 µM | 1,200 tested, 2% active | AID 2345;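 active means fluorescence ratio rise of at least 3 SD above the vehicle-control mean, seen in both replicates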;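 further: 0% = vehicle mean plus 3 SD and 100% = vehicle minus no-stimulus blank window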
KCNQ2 W236L pot: rat KCNQ2 W236L mutant potentiation by KCNQ2 potentiators; CHO KCNQ2-W236L, automated patch clamp current; 940 tested, 10% active; current increase over 3SD of negative controls (%), active compounds read high, % at 25 µM; shares compounds with KCNQ2 enhance;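 active means current increase at least 3 SD of the untreated controls above them in both duplicate recordings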
An asterisk follows results filed as active; i = inactive; . = not tested or not shown. An excerpt weighted towards active compounds, which were near 1.6% of everything screened.

SMILES	KCNQ2 enhance	KCNQ2 inh	Kir21 conf inh	HEK293 Tl flux	others
CC1CCCN(c2ccc(C(=O)OCC(=O)N3c4ccccc4Sc4ccccc43)cc2[N+](=O)[O-])C1 (stereo unspecified)	.	i	.	.
COc1ccc(C(=O)OC(C)C(=O)NC2CCCCC2C)cc1S(=O)(=O)N1CCOCC1 (stereo unspecified)	.	i	.	.
Cc1ccnc(NC(=O)C23CC4CC(CC(C4)C2)C3)c1	9.7*	i	i	i	CHO-K1 ctr=-8;KCNQ1 pot spec=-13;KCNQ2 pot conf=33*;Kir2-1 sel=-18;KCNQ2 W236L pot=i
COc1cc(CNc2cccc(F)c2)cc(Br)c1O	11*	i	i	i	CHO-K1 ctr=2.4*;KCNQ1 pot spec=-8;KCNQ2 pot conf=-6;Kir2-1 sel=-23
COc1ccc(CC(=O)Nc2nnc(C(C)C)s2)cc1OC	0.88	i	.	.
COc1cc(C(=O)Nc2ccc(Nc3ccccc3)cc2)cc(OC)c1OC	.	i	.	.
O=C(Nc1ccc2c(c1)OCO2)c1cc(-c2ccc(O)cc2)on1	0.03	i	.	.
Cc1cc(C)c(C)c(S(=O)(=O)N2CCN(c3ccc(O)cc3)CC2)c1C	0.38	i	.	.
Cc1cc(F)ccc1S(=O)(=O)Nc1ccccc1C(=O)Nc1ccccc1N1CCOCC1	.	i	.	.
CC(C)Oc1ccc(C(=O)Nc2nnc(C3=COCCO3)o2)cc1	5.3*	i	i	i	CHO-K1 ctr=91*;KCNQ1 pot spec=-7;KCNQ2 pot conf=-2;Kir2-1 sel=-33;KCNQ2 W236L pot=i
COc1ccccc1N1CCN(C(=O)CCc2nnc3ccc(N4CCC(C)CC4)nn23)CC1	0.2	i	.	.
O=C(CN1C(=O)NC2(CCCc3ccccc32)C1=O)N1CCCCC1 (stereo unspecified)	.	i	.	.
COC(=O)C1=C(C)N(Cc2ccccc2)C(=NCCc2cccnc2)N[C@H]1c1ccccc1	2.6	i	i	i
CCOC(=O)C1CCN(c2c(Nc3ccc(C)c(C)c3)c(=O)c2=O)CC1	.	i	.	.
S=C(NCc1ccc(Cl)cc1)NCc1ccccn1	.	i	.	.
COC(=O)CN1C(=O)Nc2ccc(Br)cc2C1c1ccccc1 (stereo unspecified)	6.7*	i	i	i	CHO-K1 ctr=-16;KCNQ1 pot spec=-10;KCNQ2 pot conf=52*;Kir2-1 sel=-48;KCNQ2 W236L pot=i
CC(=O)N(C(C)=O)n1c(C)nc2sc3c(c2c1=O)CCCC3	1.3	i	.	.
Cc1cccc(/C=N/n2c(COc3ccccc3)n[nH]c2=S)c1	6*	i	i	158%*	CHO-K1 ctr=-8;KCNQ1 pot spec=-14;KCNQ2 pot conf=0.0*;Kir2-1 sel=-38;KCNQ2 W236L pot=i
COc1ccc(/C(N)=N/OC(=O)Cc2cccs2)cc1OC	3.2	i	.	.
O=C(O)C1C2CCC(O2)C1C(=O)Nc1ccc(OC(F)F)cc1 (stereo unspecified)	0.02	i	.	.
COc1cccc(-c2nc(NCC3CCCO3)c3ccccc3n2)c1O (stereo unspecified)	.	i	.	.
Cc1cc(C)c(NC(=O)/C=C\C(=O)O)c(Cl)c1	.	i	.	.
O=C(CCN1C(=O)C2CCCCC2C1=O)N1CCN(S(=O)(=O)c2ccccc2)CC1 (stereo unspecified)	.	i	.	.
O=C(Nc1ccccc1Cc1ccccc1)c1oc2ccccc2c1COc1ccccc1	.	i	.	.
S=c1[nH]c2cc(Cl)ccc2s1	18*	i	i	552%*	CHO-K1 ctr=10*;KCNQ1 pot spec=-12;KCNQ2 pot conf=54*;Kir2-1 sel=2.3*;KCNQ2 W236L pot=i
SMILES	KCNQ2 enhance	KCNQ2 inh	Kir21 conf inh	HEK293 Tl flux	others
O=S(=O)(NCc1csc(-c2cccs2)n1)c1ccc(Cl)cc1	.	i	42%*	i
CC(C)=NOc1nc(N2CCOCC2)nc(N2CCOCC2)n1	0.22	i	.	.
CC(C)COCc1ccc(O)c2ncccc12	7.7*	i	i	i	CHO-K1 ctr=-27;KCNQ1 pot spec=11*;KCNQ2 pot conf=51*;Kir2-1 sel=-37;KCNQ2 W236L pot=i
Cc1ccc2c(c1)C(=O)CC(c1ccc3c(c1)OCCO3)O2 (stereo unspecified)	0.39	i	.	.
CCOc1ccc(NC(C)c2cc(Cl)ccc2O)cc1 (stereo unspecified)	4.5	i	.	.
CCn1c(=S)[nH]c2c(c1=O)C(C)(C)Cc1ccccc1-2	12*	i	i	288%*	CHO-K1 ctr=4.3*;KCNQ1 pot spec=-15;KCNQ2 pot conf=28*;Kir2-1 sel=-23;KCNQ2 W236L pot=i
O=S(=O)(c1ccccc1)N1CCN=C1SCc1cccc(Cl)c1	.	i	.	.
CCCCn1c(=N)n(CC(O)COc2ccccc2)c2ccccc21 (stereo unspecified)	1	i	.	.
CC(C)COc1ccc(C(=O)OCC(=O)N(C)CC(=O)Nc2ccc(F)cc2)cc1	.	i	.	.
CCOC(=O)Cn1nc(C)cc1NC(=O)c1cccnc1	.	i	.	.
CN(C)S(=O)(=O)c1cccc(C(=O)Nc2n[nH]c(C(F)(F)F)n2)c1	1	i	.	.
N#Cc1ccc(COn2nnc3ccccc32)cc1	0.58	i	.	.
COc1ccc(Nc2c3c(nc4ccccc24)CCC3)cc1	.	i	42%*	i
Cc1c(C(=O)N(C)Cc2ccc(OC(F)F)cc2)oc2ccccc12	.	i	.	.
Nc1ccc(C(=O)N/N=C/c2cccc(Oc3ccccc3)c2)cc1	1.8	i	56%*	i
COc1ccc(/C=C/C(=O)c2ccccc2)cc1Cn1nnc2ccccc21	.	i	.	.
Cn1nc(C(F)(F)F)cc1-c1ccc(S(N)(=O)=O)s1	.	i	.	.
O=C(N/N=C/c1c[nH]c2ccccc12)c1sc2ccccc2c1Cl	.	i	.	.
CC(C)OC(=O)CSc1nnc(CNc2cccc(Cl)c2)n1C	0.01	i	.	.
CCCCCc1ccc(CC(=O)Nn2c(C)nc3ccccc3c2=O)cc1	15*	i	i	i	CHO-K1 ctr=10*;KCNQ1 pot spec=-8;KCNQ2 pot conf=93*;Kir2-1 sel=-40;KCNQ2 W236L pot=i
CCCN1C(=O)c2ccc(C(=O)Nc3ccccc3C(=O)O)cc2C1=O	.	i	.	.
COc1cc(CC(=O)NC2CCCc3ccccc32)cc(OC)c1OC (stereo unspecified)	0.39	i	.	.
COCCn1c(N)c(Sc2ccc([N+](=O)[O-])cc2)c(=O)[nH]c1=O	.	i	.	.
COc1ccc(C(=O)NC(=S)Nc2ccccc2N2CCOCC2)cc1Br	.	i	.	.
O=C(COc1ccc(F)cc1Cl)N(Cc1nnc(-c2ccccc2Cl)o1)C1CC1	.	i	.	.
CN(C)S(=O)(=O)Nc1cc(Cl)cc(Cl)c1	0.75	i	.	.
Cc1nn(C)c(C(=O)NC(=S)Nc2ccccc2Br)c1Cl	6.8*	i	i	216%*	CHO-K1 ctr=0;KCNQ1 pot spec=-8;KCNQ2 pot conf=55*;Kir2-1 sel=-20;KCNQ2 W236L pot=i
CCN(CC)CCNCc1cc(Br)ccc1OCC(=O)NCc1ccccc1	.	i	.	.
